Test systems include NCI-H226 lung; NCI-H322M lung; HOP-62 NSCLC; NCI-H460 lung; HOP-92 NSCLC; NCI-H522 lung; A549/ATCC NSCLC; 786-0 renal; COLO 205 colon; DU-145 prostate; K-562 leukemia; MALME-3M melanoma; MDA-MB-231 breast; RXF 393 renal; SF-268 CNS; SF-295 CNS; SF-539 CNS; UACC-257 melanoma; M14 melanoma; HCT-15 colon.
What all share (test): NCI-60 one-dose screen, 48 h (100 = growth as untreated, 0 = no growth, -100 = all killed)
Common to all, as to conditions: 10 µM unless noted

Each structure is given as a SMILES string. About 83,000 compounds went through this panel and 20% of them were active in at least one assay; those are over-represented in the sample as a whole.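 Single-concentration screen, 48 h exposure, 96-well plates. Endpoint: percent growth. Below 10 = active.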 Values without a mark were called inactive. Calls of active or inactive are those of the source.

For `O=C(N/N=C/c1ccc[nH]1)c1[nH]c2ccc(Br)cc2c1-c1ccccc1`, the growth in the experiment on NCI-H226 lung was 35.9%; with NCI-H322M lung, 32.4%; with HOP-62 NSCLC it was 22.2%; in the experiment on NCI-H460 lung, 2.17% (active); in the experiment on HOP-92 NSCLC it was 15.5%; with NCI-H522 lung, -20.2% (active). For the same compound, the growth with A549/ATCC NSCLC was 17.6%; with 786-0 renal, 13.7%; in the experiment on COLO 205 colon it was 6.05% (active); in the experiment on DU-145 prostate it was 20.6%; in the experiment on K-562 leukemia, 3.06% (active); with MALME-3M melanoma it was 45.1%. For the same compound, the growth in the experiment with MDA-MB-231 breast is 14%; with RXF 393 renal it was 53.2%; with SF-268 CNS, 25.3%; with SF-295 CNS, 7.67% (active); in the experiment on SF-539 CNS, 14.2%; with UACC-257 melanoma it was 30.3%. Also, the growth was 13.2% in the experiment with M14 melanoma and 9.42% (active) with HCT-15 colon.

As to `NS(=O)(=O)c1cccc(Nc2nc(SCC(=O)c3ccc(Cl)cc3)nc3ccccc23)c1`, the growth in the experiment with NCI-H226 lung is 42.5%; with NCI-H322M lung, 81.5%; in the experiment with HOP-62 NSCLC, 36.2%; in the experiment on NCI-H460 lung, 48.4%; with HOP-92 NSCLC it was 24.5%; in the experiment with NCI-H522 lung it was 59.4%. Moreover, the growth with A549/ATCC NSCLC was 79.5%; in the experiment on 786-0 renal, 74.4%; in the experiment on COLO 205 colon it was 105%; with DU-145 prostate, 78.3%; with K-562 leukemia, 68.2%; with MALME-3M melanoma it was 66.4%. For the same compound, the growth is 56% with MDA-MB-231 breast; 72.2% in the experiment with RXF 393 renal; 41.8% with SF-268 CNS; 71.8% with SF-295 CNS; 50.9% in the experiment with SF-539 CNS; 95% in the experiment on UACC-257 melanoma. Besides, the growth is 99.3% with M14 melanoma and 88.8% in the experiment with HCT-15 colon.

Take `NS(=O)(=O)c1ccc(Nc2nc(SCC(=O)c3ccc(Cl)cc3)nc3ccccc23)cc1`: the growth was 87.1% in the experiment with NCI-H226 lung; 86.5% in the experiment on NCI-H322M lung; 95.3% with HOP-62 NSCLC; 97.1% in the experiment on NCI-H460 lung; 84.4% in the experiment with HOP-92 NSCLC; 88% in the experiment on NCI-H522 lung. Moreover, the growth with A549/ATCC NSCLC is 97.1%; in the experiment with 786-0 renal it was 96%; with COLO 205 colon, 107%; in the experiment with DU-145 prostate, 97.1%; with K-562 leukemia, 84%; with MALME-3M melanoma, 92.8%. In addition, the growth in the experiment on MDA-MB-231 breast was 87.9%; in the experiment on RXF 393 renal, 103%; in the experiment with SF-268 CNS, 104%; in the experiment with SF-295 CNS it was 95.1%; in the experiment with SF-539 CNS, 88.3%; with UACC-257 melanoma it was 102%. In addition, the values for the growth with M14 melanoma and in the experiment on HCT-15 colon were 97% and 86.6%, respectively.

`Cc1ccc(-c2nc(C(Cl)Cl)nc3cc(-c4ccccc4)nn23)cc1`: the growth in the experiment on NCI-H226 lung is 76.4%; in the experiment on NCI-H322M lung, -36.8% (active); in the experiment with HOP-62 NSCLC it was -16.7% (active); in the experiment with NCI-H460 lung it was -73.5% (active); in the experiment with HOP-92 NSCLC, -3.62% (active); in the experiment with NCI-H522 lung, 1.72% (active). For the same compound, the growth with A549/ATCC NSCLC was -56.3% (active); with 786-0 renal, 62.4%; in the experiment with COLO 205 colon, -69.4% (active); with DU-145 prostate, -26.3% (active); in the experiment on K-562 leukemia, 14.3%; in the experiment with MALME-3M melanoma it was 3.13% (active). For the same compound, the growth is 12.9% in the experiment with MDA-MB-231 breast; -63.8% (active) in the experiment on RXF 393 renal; 23.9% with SF-268 CNS; 10.3% in the experiment on SF-295 CNS; 34.4% with SF-539 CNS; 28.9% with UACC-257 melanoma. Besides, the growth is -11.1% (active) with M14 melanoma and 5.49% (active) in the experiment on HCT-15 colon.

For the compound `Oc1c(Cl)cc(Cl)c2ccc(CN3CCCCC3)nc12`, the growth with NCI-H226 lung is 48.6%; in the experiment on NCI-H322M lung it was 37.9%; in the experiment with HOP-62 NSCLC it was 48.1%; with NCI-H460 lung, 22.2%; in the experiment on HOP-92 NSCLC it was 48.6%; in the experiment on NCI-H522 lung, 34%. The growth is 44.7% with A549/ATCC NSCLC; 36.1% with 786-0 renal; 79.9% in the experiment on COLO 205 colon; 44% with DU-145 prostate; 21.9% with K-562 leukemia; 31.4% in the experiment with MALME-3M melanoma. Also, the growth with MDA-MB-231 breast is 40.4%; in the experiment with RXF 393 renal, 78.2%; with SF-268 CNS, 41.9%; in the experiment on SF-295 CNS, 26.5%; in the experiment with SF-539 CNS it was 29.1%; in the experiment with UACC-257 melanoma it was 43.1%. Further, the growth was 8.72% (active) with M14 melanoma and 26.7% in the experiment with HCT-15 colon.

In the case of `O=C1C2=C(C(=O)c3c(O)cccc31)C(c1ccco1)c1sc(=O)[nH]c1S2` (stereo not given), the growth in the experiment with NCI-H226 lung was -20.7% (active); in the experiment on NCI-H322M lung, -97.7% (active); in the experiment with HOP-62 NSCLC, -72.2% (active); in the experiment on NCI-H460 lung, -4% (active); in the experiment with HOP-92 NSCLC it was 69.5%; in the experiment with NCI-H522 lung, -5.29% (active). Besides, the growth in the experiment on A549/ATCC NSCLC is -47.7% (active); with 786-0 renal, 62.3%; in the experiment on COLO 205 colon, -89.4% (active); in the experiment on DU-145 prostate it was -93.9% (active); in the experiment with K-562 leukemia it was 22%; with MALME-3M melanoma, -92.3% (active). In addition, the growth in the experiment with MDA-MB-231 breast is 8.88% (active); in the experiment with RXF 393 renal, 32.5%; in the experiment with SF-268 CNS it was 50.7%; with SF-295 CNS, -15.6% (active); in the experiment on SF-539 CNS, -24% (active); in the experiment with UACC-257 melanoma, -28.2% (active). Moreover, the growth in the experiment on M14 melanoma was -97.6% (active); in the experiment with HCT-15 colon, 10.8%.

For the compound `COC(=O)C1CCCN(S(=O)(=O)/N=C2\NC(=O)NC2=C(Cl)Cl)C1` (stereo not given), the growth is 105% in the experiment with NCI-H226 lung; 103% in the experiment with NCI-H322M lung; 118% in the experiment on HOP-62 NSCLC; 108% in the experiment with NCI-H460 lung; 110% in the experiment on HOP-92 NSCLC; 87.7% with NCI-H522 lung. Moreover, the growth in the experiment on A549/ATCC NSCLC was 106%; in the experiment with 786-0 renal, 102%; with COLO 205 colon, 112%; in the experiment with DU-145 prostate it was 112%; in the experiment on K-562 leukemia, 10.9%; with MALME-3M melanoma, 104%. For the same compound, the growth in the experiment on MDA-MB-231 breast is 102%; in the experiment with RXF 393 renal it was 121%; in the experiment with SF-268 CNS, 106%; in the experiment on SF-295 CNS, 104%; with SF-539 CNS it was 105%; with UACC-257 melanoma it was 106%. Besides, the growth is 99.3% in the experiment with M14 melanoma and 80.7% with HCT-15 colon.

In the case of `Nc1c(C(=O)Nc2ccc(C(F)(F)F)cc2)sc2nc(-c3cnccn3)cc(-c3cccs3)c12`, the growth in the experiment on NCI-H226 lung is 6.24% (active); with NCI-H322M lung, 81.8%; with HOP-62 NSCLC, 68.1%; with NCI-H460 lung, 69.7%; with HOP-92 NSCLC it was -27.4% (active); in the experiment with NCI-H522 lung, 88.5%. The growth with A549/ATCC NSCLC was 77.9%; with 786-0 renal, -90.3% (active); with COLO 205 colon, 104%; in the experiment with DU-145 prostate, 90.1%; in the experiment with K-562 leukemia, 35.5%; with MALME-3M melanoma it was 89%. For the same compound, the growth in the experiment with MDA-MB-231 breast was 66.2%; with RXF 393 renal, 25.5%; in the experiment on SF-268 CNS, 78.6%; in the experiment on SF-295 CNS it was 78.7%; in the experiment with SF-539 CNS, -54.1% (active); in the experiment with UACC-257 melanoma, 95.8%. Also, the growth in the experiment on M14 melanoma was 49.4%; in the experiment on HCT-15 colon, 78.6%.

The values above are taken from PubChem BioAssay (NCI).
